Reference: article PMC5540273 (PLoS ONE, 2017)
Like-named read-outs stand apart in the source and are kept apart here.

Experiments:
MLK1 = test system: T1, MLK1; conditions: concentration: 1 μM, replicates: in singlicate; n = 1
T1 construct: gene MAP3K9

MLK2 = conditions: concentration: 1 μM, replicates: in singlicate; n = 1
MLK3 = conditions: concentration: 1 μM, replicates: in singlicate; n = 1
MRCKA = conditions: n = 1
MRCKB = test system: T2, MRCKB; conditions: concentration: 1 μM, replicates: in singlicate; n = 1
T2 construct: gene CDC42BPB

MST1R = conditions: concentration: 1 μM, replicates: in singlicate; n = 1
MST1 = test system: T3, MST1; conditions: concentration: 1 μM, replicates: in singlicate; n = 1
T3 construct: gene STK4

MST2 = test system: T4, MST2; conditions: concentration: 1 μM, replicates: in singlicate; n = 1
T4 construct: gene STK3

MST3 = test system: T5, MST3; conditions: concentration: 1 μM, replicates: in singlicate; n = 1
T5 construct: gene STK24

MST4 = conditions: concentration: 1 μM, replicates: in singlicate; n = 1
MTOR = conditions: concentration: 1 μM, replicates: in singlicate; n = 1
MUSK = conditions: concentration: 1 μM, replicates: in singlicate; n = 1
MYLK2 = conditions: concentration: 1 μM, replicates: in singlicate; n = 1
MYLK4 = conditions: concentration: 1 μM, replicates: in singlicate; n = 1
MYLK = conditions: concentration: 1 μM, replicates: in singlicate; n = 1
MYO3A = conditions: concentration: 1 μM, replicates: in singlicate; n = 1
MYO3B = conditions: concentration: 1 μM, replicates: in singlicate; n = 1
NDR1 = test system: T6, NDR1; conditions: concentration: 1 μM, replicates: in singlicate; n = 1
T6 construct: gene STK38

NDR2 = conditions: concentration: 1 μM, replicates: in singlicate; n = 1
NEK10 = conditions: concentration: 1 μM, replicates: in singlicate; n = 1
[1] = concentration: 1 μM, replicates: in singlicate
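Further: KINOMEscan kinase panel screen.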

## c1ccc(-c2cnc3nccnn23)cc1 [AH20685]
MLK1
  %Inh: 0%
MLK2
  %Inh: 0%
MLK3
  %Inh: 0%
MRCKA; [1]
  %Inh: 0%
MRCKB
  %Inh: 0%
MST1R
  %Inh: 38%
MST1
  %Inh: 5%
MST2
  %Inh: 0%
MST3
  %Inh: 0%
MST4
  %Inh: 0%
MTOR
  %Inh: 2%
MUSK
  %Inh: 2%
MYLK2
  %Inh: 0%
MYLK4
  %Inh: 0%
MYLK
  %Inh: 0%
MYO3A
  %Inh: 0%
MYO3B
  %Inh: 0%
NDR1
  %Inh: 0%
NDR2
  %Inh: 0%
NEK10
  %Inh: 0%

## CCn1c(-c2nonc2N)nc2c(C#CC(C)(C)O)ncc(OCCCCN)c21.O=C(O)C(F)(F)F.O=C(O)C(F)(F)F [GSK507274]
MLK1
  %Inh: 0%
MLK2
  %Inh: 0%
MLK3
  %Inh: 0%
MRCKA; 1 µM
  %Inh: 17%
MRCKB
  %Inh: 5%
MST1R
  %Inh: 33%
MST1
  %Inh: 3%
MST2
  %Inh: 0%
MST3
  %Inh: 0%
MST4
  %Inh: 2%
MTOR
  %Inh: 19%
MUSK
  %Inh: 15%
MYLK2
  %Inh: 48%
MYLK4
  %Inh: 0%
MYLK
  %Inh: 0%
MYO3A
  %Inh: 12%
MYO3B
  %Inh: 5%
NDR1
  %Inh: 7%
NDR2
  %Inh: 0%
NEK10
  %Inh: 15%

## Fc1ccc(-c2ncn(C3CCNCC3)c2-c2ccnc(Oc3ccc(-c4ccccc4)cc3)n2)cc1 [SB-245391]
MLK1
  %Inh: 52%
MLK2
  %Inh: 46%
MLK3
  %Inh: 0%
MRCKA; [1]
  %Inh: 26%
MRCKB
  %Inh: 59%
MST1R
  %Inh: 0%
MST1
  %Inh: 27%
MST2
  %Inh: 30%
MST3
  %Inh: 14%
MST4
  %Inh: 31%
MTOR
  %Inh: 0%
MUSK
  %Inh: 40%
MYLK2
  %Inh: 0%
MYLK4
  %Inh: 21%
MYLK
  %Inh: 16%
MYO3A
  %Inh: 24%
MYO3B
  %Inh: 17%
NDR1
  %Inh: 31%
NDR2
  %Inh: 13%
NEK10
  %Inh: 0%

## O=C(NC1CCN(c2ccnc(Nc3ccc(F)cc3)n2)C1)c1cc2ccccc2s1 (stereo not drawn) [GSK1379716]
MLK1
  %Inh: 0%
MLK2
  %Inh: 0%
MLK3
  %Inh: 29%
MRCKA; [1]
  %Inh: 10%
MRCKB
  %Inh: 5%
MST1R
  %Inh: 34%
MST1
  %Inh: 9%
MST2
  %Inh: 0%
MST3
  %Inh: 0%
MST4
  %Inh: 0%
MTOR
  %Inh: 25%
MUSK
  %Inh: 21%
MYLK2
  %Inh: 4%
MYLK4
  %Inh: 5%
MYLK
  %Inh: 36%
MYO3A
  %Inh: 36%
MYO3B
  %Inh: 0%
NDR1
  %Inh: 8%
NDR2
  %Inh: 0%
NEK10
  %Inh: 19%

## CNC(=O)c1ccccc1Nc1nc(Nc2ccc(N3CCOCC3)cc2)ncc1Cl.Cl [GSK1576028]
MLK1
  %Inh: 97.6%
MLK2
  %Inh: 82%
MLK3
  %Inh: 86%
MRCKA; [1]
  %Inh: 6%
MRCKB
  %Inh: 0%
MST1R
  %Inh: 92.9%
MST1
  %Inh: 99.1%
MST2
  %Inh: 97.5%
MST3
  %Inh: 61%
MST4
  %Inh: 85%
MTOR
  %Inh: 8%
MUSK
  %Inh: 74%
MYLK2
  %Inh: 74%
MYLK4
  %Inh: 99.9%
MYLK
  %Inh: 94%
MYO3A
  %Inh: 48%
MYO3B
  %Inh: 0%
NDR1
  %Inh: 97.9%
NDR2
  %Inh: 91.3%
NEK10
  %Inh: 24%

## C[C@@H]1CC[C@@H](C(=O)Nc2ccccc2)CN1c1cc(-c2ccc3c(N)n[nH]c3c2)nc(N)n1 [GSK2286062]
MLK1
  %Inh: 7%
MLK2
  %Inh: 0%
MLK3
  %Inh: 13%
MRCKA; [1]
  %Inh: 0%
MRCKB
  %Inh: 0%
MST1R
  %Inh: 26%
MST1
  %Inh: 0%
MST2
  %Inh: 0%
MST3
  %Inh: 11%
MST4
  %Inh: 0%
MTOR
  %Inh: 0%
MUSK
  %Inh: 0%
MYLK2
  %Inh: 0%
MYLK4
  %Inh: 5%
MYLK
  %Inh: 15%
MYO3A
  %Inh: 33%
MYO3B
  %Inh: 0%
NDR1
  %Inh: 13%
NDR2
  %Inh: 0%
NEK10
  %Inh: 7%

## O=C(Nc1n[nH]c2nc(-c3ccc(O)cc3)ccc12)C1CC1 [SB-710363]
MLK1
  %Inh: 0%
MLK2
  %Inh: 0%
MLK3
  %Inh: 0%
MRCKA; [1]
  %Inh: 0%
MRCKB
  %Inh: 0%
MST1R
  %Inh: 0%
MST1
  %Inh: 0%
MST2
  %Inh: 0%
MST3
  %Inh: 0%
MST4
  %Inh: 9%
MTOR
  %Inh: 0%
MUSK
  %Inh: 0%
MYLK2
  %Inh: 79%
MYLK4
  %Inh: 31%
MYLK
  %Inh: 35%
MYO3A
  %Inh: 62%
MYO3B
  %Inh: 9%
NDR1
  %Inh: 0%
NDR2
  %Inh: 4%
NEK10
  %Inh: 0%

## CN(C)Cc1ccc(-c2ccc3c(Nc4ccc(Oc5ccccn5)cc4)ccnc3c2)o1 [GW567148]
MLK1
  %Inh: 0%
MLK2
  %Inh: 0%
MLK3
  %Inh: 1%
MRCKA; [1]
  %Inh: 0%
MRCKB
  %Inh: 0%
MST1R
  %Inh: 41%
MST1
  %Inh: 14%
MST2
  %Inh: 0%
MST3
  %Inh: 0%
MST4
  %Inh: 0%
MTOR
  %Inh: 8%
MUSK
  %Inh: 0%
MYLK2
  %Inh: 0%
MYLK4
  %Inh: 0%
MYLK
  %Inh: 4%
MYO3A
  %Inh: 0%
MYO3B
  %Inh: 0%
NDR1
  %Inh: 6%
NDR2
  %Inh: 0%
NEK10
  %Inh: 13%

## CSc1cccc2c(-c3ccncn3)c(-c3ccc(F)cc3)nn12 [GW514786]
MLK1
  %Inh: 14%
MLK2
  %Inh: 19%
MLK3
  %Inh: 12%
MRCKA; [1]
  %Inh: 25%
MRCKB
  %Inh: 14%
MST1R
  %Inh: 18%
MST1
  %Inh: 5%
MST2
  %Inh: 14%
MST3
  %Inh: 5%
MST4
  %Inh: 6%
MTOR
  %Inh: 24%
MUSK
  %Inh: 7%
MYLK2
  %Inh: 0%
MYLK4
  %Inh: 0%
MYLK
  %Inh: 23%
MYO3A
  %Inh: 13%
MYO3B
  %Inh: 0%
NDR1
  %Inh: 13%
NDR2
  %Inh: 12%
NEK10
  %Inh: 2%
